Shown is part of a subset that was picked to be rich in hits.
ERp5 block: ERp5 (human) disulfide isomerase inhibition; inhibition, % at 9.99 µM; Q15084; 350,000 tested, 0.05% active; ERp5 insulin aggregation, absorbance 650 nm, 90 min; AID 651711;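 active = mean replicate inhibition above about 25%, with every replicate also reaching it, limit read from the data, passing the limit was not always enough; inconclusive = only one of those two criteria met; inactive = neither criterion met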
Target sequence (Q15084 whole entry, looked up): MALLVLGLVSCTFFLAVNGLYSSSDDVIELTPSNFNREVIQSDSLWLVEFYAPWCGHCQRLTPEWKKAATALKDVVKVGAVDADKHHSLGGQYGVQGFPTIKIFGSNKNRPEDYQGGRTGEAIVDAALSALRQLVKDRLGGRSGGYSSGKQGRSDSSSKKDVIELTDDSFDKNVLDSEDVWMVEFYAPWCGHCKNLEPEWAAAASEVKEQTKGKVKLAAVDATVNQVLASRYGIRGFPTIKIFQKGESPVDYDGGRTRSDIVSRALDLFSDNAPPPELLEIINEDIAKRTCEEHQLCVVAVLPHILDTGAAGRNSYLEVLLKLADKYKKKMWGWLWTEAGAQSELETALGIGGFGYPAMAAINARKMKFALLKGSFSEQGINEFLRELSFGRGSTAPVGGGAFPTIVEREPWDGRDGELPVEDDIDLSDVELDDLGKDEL
NRP1-CendR mod: modulators of CendR peptide binding to human neuropilin-1 | FAM-RPARPAR peptide binding to NRP-1, fluorescence polarization | inhibition, % at 25 µM | 360,000 tested, 0.85% active;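 active = inhibition or corrected inhibition above about 18%, plus a signal ratio from 0.5 to 1.5, limit read from the data, passing the limit was not always enough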
PglD DTNB: blocks C. jejuni PglD acetyltransferase activity; purified PglD enzyme, DTNB colorimetric CoA detection; inhibition, % at 12.5 µM; 360,000 tested, 0.098% active; AID 602405; in the data active = inhibition above about 16%, passing the limit was not always enough; inconclusive = no clear call, values can overlap the other calls
ALR inh: blocks human ALR sulfhydryl oxidase activity. inhibition, % (concentration not given with the values). purified ALR, DTT oxidation, H2O2 HRP-luminol luminescence. 290,000 tested, 3.8% active. P55789;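 active = mean replicate inhibition above about 79%, with every replicate also reaching it, limit read from the data; inconclusive = only one of the two criteria met; inactive = mean below limit and not every replicate reaching it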
PDI inh: blocks human protein disulfide isomerase activity; PDI insulin aggregation turbidity, A650, 90 min; inhibition, % at 10 µM; P07237; 350,000 tested, 0.052% active; AID 588391;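 active = mean inhibition across replicates of 30% or more, whatever share of single replicates reach that level; inconclusive = mean inhibition below 30% while every single replicate reaches 30%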
ARNT-TACC3 inh: ARNT/TACC3 interaction disruption | AlphaScreen His-ARNT PAS-B/GST-TACC3 binding, luminescence; TACC3 fragment carries E629A point mutation | inhibition, % at 9.99 µM | 390,000 tested, 0.66% active;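 active = mean inhibition of replicates at least 50% and at least half of replicates each reaching 50%; inconclusive = half or more replicates reach 50% but mean below 50%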
Of the large screens only hits and unclear results are named; the others gave an inactive call.

CCN(CC)c1ccc(C2C(C(=O)OC)=C(C)NC(C)=C2C(=O)OC)cc1	ALR inh 99 (no result: ERp5 block)
CCCn1c2ccccc2c2nnc(SCC(=O)OCC)nc21	none (no result: ERp5 block, ALR inh)
CCOC(=O)CSC1=NC(=O)/C(=C\c2ccc(Cl)cc2)S1	ALR inh 99 (no result: ERp5 block)
COc1ccc(/C=C2\SC(N3CCCCC3)=NC2=O)cc1OC	none
CCOC(=O)c1sc(N2C(=O)C(O)=C(C(=O)c3ccco3)C2c2cccc(Cl)c2)nc1C (stereo unspecified)	none (no result: ALR inh)
CCC1(c2ccc(Cl)cc2)NC(=S)N(c2ccc(C)cc2)N1 (stereo unspecified)	none (no result: ERp5 block, PglD DTNB, ARNT-TACC3 inh)
CC(C)NC(=O)Nc1ccc2c(c1)C(=O)N([C@@H](C)CO)C[C@@H](C)[C@H](CN(C)CC1CC1)OCCCC[C@@H](C)O2	none (no result: NRP1-CendR mod, ALR inh, PDI inh)
CC1CN(C(=O)C(C)N2CCN(c3cccc(Cl)c3)CC2)CC(C)O1 (stereo unspecified)	ALR inh 87.6 (no result: PglD DTNB)
O=C1/C(=C/c2ccc(O)cc2)SC(=S)N1CC1CCCO1 (stereo unspecified)	ALR inh 99.2 (no result: PglD DTNB)
C[C@@H]1CN([C@H](C)CO)C(=O)c2cc(NC(=O)CCCN(C)C)ccc2O[C@H]1CN(C)C(=O)Nc1ccccc1	none (no result: NRP1-CendR mod, ALR inh, PDI inh)
CSC1=NC(=O)/C(=C/c2ccc(SC)cc2)S1	none (no result: PglD DTNB)
O=C(C[C@@H]1C=C[C@H](NC(=O)NC2CCCCC2)[C@H](CO)O1)NCc1ccc(F)cc1	none (no result: NRP1-CendR mod, ALR inh, PDI inh)
c1ccc2sc(SCSc3nc4ccccc4s3)nc2c1	none
O=C(O)C[C@H]1C[C@H]2c3cc(NS(=O)(=O)c4ccccc4)ccc3O[C@H]2[C@H](CO)O1	none (no result: NRP1-CendR mod, PglD DTNB, ALR inh, PDI inh, ARNT-TACC3 inh)
CCN(CC)c1ccc(NC2=C(Cl)C(=O)c3ccccc3C2=O)cc1	NRP1-CendR mod 36.2 (no result: ERp5 block)
CCOC(=O)c1c(C)[nH]c(C(=O)OCC(=O)Nc2ccc(OCC)cc2)c1C	none (no result: ERp5 block, PglD DTNB)
CCCC(=O)Nc1ccc2c(c1)C(=O)N(C)[C@H]1CC[C@H](CC(=O)NCc3ccccc3Cl)O[C@H]1CO2	none (no result: NRP1-CendR mod, ALR inh, PDI inh)
O=C(O)c1ccc(/C=N/n2c(C3CCCCC3)n[nH]c2=S)cc1	ALR inh 97.6
O=C(CSc1nc(O)c(C2CCCCC2)c(=O)[nH]1)Nc1ccc(F)cc1	ALR inh 99
O=C(NC1CCCCC1)N1CC(=O)N2[C@H](CO)[C@H](c3ccc(/C=C/c4ccccc4)cc3)[C@@H]2C1	none (no result: NRP1-CendR mod, PglD DTNB, ALR inh, PDI inh, ARNT-TACC3 inh)
CC1(C)CC(=O)C2=C(C1)Nc1ccccc1NC2c1cccnc1 (stereo unspecified)	ALR inh inconclusive (no result: ARNT-TACC3 inh)
S=c1[nH]cc(-c2ccccc2)n1-c1ccccc1Cl	ALR inh 90.2 (no result: ERp5 block, PglD DTNB)
Cc1c(OCC(F)(F)F)ccnc1CS(=O)c1nc2ccccc2[nH]1 (stereo unspecified)	ALR inh 97
Cc1ccc(NC(=O)CC2SC(=NCC3CCCO3)NC2=O)cc1Cl (stereo unspecified)	none (no result: ERp5 block, PglD DTNB)
Cc1cccc(NCc2ccccc2O)c1C	NRP1-CendR mod 42, ALR inh 99 (no result: ERp5 block)
Cc1oc(-c2ccc(Cl)cc2)nc1CS(=O)CC(=O)NCc1ccc2c(c1)OCO2 (stereo unspecified)	none (no result: PDI inh)
C[n+]1c2n(c3ccccc31)N=C(c1ccc(Cl)cc1)CS2	ALR inh 99 (no result: ERp5 block)
COc1ccccc1N(Cc1ccccc1)S(=O)(=O)c1cc(C(=O)O)ccc1Cl	ALR inh 92
NCCCC[C@H]1CNC(=O)C(=O)N1CC1CCCCC1	NRP1-CendR mod 18
O=C(O)[C@H](Cc1ccccc1)NC(=O)N1CCN(c2ccc(F)cc2)CC1	ALR inh 98
CCOc1cc(C2Nc3ccccc3NC3=C2C(=O)CC(C)(C)C3)ccc1OC(C)=O (stereo unspecified)	none
CCCc1cn(CC[C@H]2CC[C@H](NC(=O)C3CCCC3)[C@@H](CO)O2)nn1	none (no result: NRP1-CendR mod, ALR inh, PDI inh)
Cc1csc(NC(=O)CSc2nnnn2C)n1	none (no result: ERp5 block, PglD DTNB)
CCOc1ccc(C2NC(=O)c3sc(=S)n(-c4ccccc4)c3N2)cc1 (stereo unspecified)	ALR inh 81 (no result: PglD DTNB)
COc1cc(-c2oc3cc(O)cc(O)c3c(=O)c2O[C@@H]2O[C@H](COC3O[C@@H](C)[C@H](O)[C@@H](O)[C@H]3O)[C@@H](O)[C@H](O)[C@H]2O)ccc1O (stereo partly specified)	ALR inh 93.6, PDI inh 55.6
Cc1cccc(NC(=O)c2cccc(C(=O)Nc3cccc(C)c3)n2)c1	none (no result: PglD DTNB)
COc1ccc(-c2nc(SC(CC(=O)NCc3ccccc3)c3ccc(OC)c(OC)c3)n[nH]2)cc1 (stereo unspecified)	ALR inh 95 (no result: PglD DTNB)
CC(C)C#Cc1ccc([C@@H]2[C@H](CO)N3C(=O)CN(C(=O)C4CCCCC4)C[C@@H]23)cc1	none (no result: NRP1-CendR mod, PglD DTNB, ALR inh, PDI inh, ARNT-TACC3 inh)
COc1ccc2nc(/N=C/c3c(C)[nH]n(-c4ccc(C)cc4C)c3=O)sc2c1	ARNT-TACC3 inh 65.6

Bioassay records (PubChem BioAssay)
